Screening results: PubChem BioAssay, several laboratories
Shown are actives, neighbours in structure and some others; about 3.5% of the full set was active somewhere.
CHRM1 PAM = potentiates human M1 receptor response to acetylcholine; activation, % at 3 µM; CHO-K1 hM1, Fluo-8 calcium fluorescence, ACh EC20; 0% = ACh EC20, 100% = maximal ACh; AID 588819; 360,000 compounds, 0.088% hits; in the data active means activation above about 19%, passing the limit was not always enough
Target sequence (P11229 whole entry, looked up): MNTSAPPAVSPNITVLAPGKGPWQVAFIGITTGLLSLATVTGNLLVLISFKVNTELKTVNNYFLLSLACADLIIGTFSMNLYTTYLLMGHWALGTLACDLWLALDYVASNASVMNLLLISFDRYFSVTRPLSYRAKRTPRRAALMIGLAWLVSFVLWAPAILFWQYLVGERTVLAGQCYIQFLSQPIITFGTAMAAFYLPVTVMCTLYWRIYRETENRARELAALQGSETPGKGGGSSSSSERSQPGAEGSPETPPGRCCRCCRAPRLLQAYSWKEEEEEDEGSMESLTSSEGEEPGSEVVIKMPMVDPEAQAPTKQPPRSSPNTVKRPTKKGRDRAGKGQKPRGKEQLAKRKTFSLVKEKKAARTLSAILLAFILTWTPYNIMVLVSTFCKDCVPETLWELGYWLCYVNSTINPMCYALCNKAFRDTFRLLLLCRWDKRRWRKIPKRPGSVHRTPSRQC
ATG4B inh = ATG4B (human) cysteine protease inhibition | inhibition, % at 8.33 µM | ATG4B cleavage of LC3-PLA2, NBD-HPC fluorescence, 1 h | 340,000 compounds, 0.51% hits; in the data active means inhibition above about 40%
Myeloid diff 2 = compounds promoting myeloid differentiation | ER-HoxA9 myeloid progenitors, lysozyme-GFP differentiation, flow cytometry | calls only at 10 µM | AID 624256 | 360,000 compounds, 1% hits;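 active means normalized GFP-positive differentiation at or above the plate's own cutoff, the solvent-only control mean plus 3 SD; inconclusive means no clear call, values can overlap the other calls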;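 further: cells exposed to compound for four days before flow analysis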
CHRM1 agonist = human M1 muscarinic receptor agonism; P11229; CHO-K1 hM1, Fluo-8 calcium fluorescence, agonist mode; 0% DMSO, 100% acetylcholine EC100; activation, % at 3 µM; 360,000 compounds, 0.33% hits; AID 588814;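 active means activation above the run's mean compound activation plus 3 SD, cut at about 16% in these data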;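 further: peak over basal fluorescence ratio within a 140 s kinetic read after compound addition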
CHRM1 antagonist = human CHRM1 antagonism; P11229; CHO-K1 hM1, Fluo-8 calcium fluorescence, ACh EC80 antagonist; inhibition, % at 3 µM; 360,000 compounds, 1.3% hits;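 active means percent inhibition above its own plate's cutoff, namely the mean of that plate's compound wells plus 3 SD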;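 further: peak over basal fluorescence ratio during 140 s after agonist addition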
SKN-1 inh = inhibitors of C. elegans SKN-1. C. elegans VP596 Pgst-4::GFP/RFP ratio, acrylamide-induced, 24 h. inhibition, % at 21.8 µM. 360,000 compounds, 0.49% hits. AID 624304;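 active means interference check ratio from 0.5 to 1.5 plus GFP to RFP signal ratio inhibition reaching or exceeding a fixed threshold, cut at about 30% in these data, passing the limit was not always enough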
Of the large screens only hits and unclear results are named; the others gave an inactive call.

O=C(CSc1n[nH]c(Cc2ccccc2)n1)Nc1ccccc1Br	none
CCOC(=O)C1CCCN(C(=O)COc2ccc(S(=O)(=O)N3CCOCC3)cc2)C1 (stereo not drawn)	CHRM1 agonist 31.3
CCOc1ccc(-c2[nH]ncc2Oc2ccccc2OCC)c(O)c1	none
COc1ccc(C(=O)NCC(C)(c2ccccc2)c2ccccc2)cc1S(=O)(=O)N1CCOCC1	none
O=C(COC(=O)c1cccc(S(=O)(=O)N2CCCC2)c1)Nc1ccccc1C(F)(F)F	none
COc1cccc(CNC(=O)CCCn2ncn3c(cc4occc43)c2=O)c1	Myeloid diff 2 active
OC[C@@H]1CN(Cc2ccc(F)cc2)C[C@H](n2cnc3c(N4CCN(c5ccccc5)CC4)ncnc32)O1	none (no result: ATG4B inh)
COc1cc(CNC(C)(C)CO)cc(Br)c1OCc1ccc(Cl)cc1Cl	Myeloid diff 2 inconclusive
O=C(Nc1cccnc1)c1c(O)c2cccc3c2n(c1=O)CC3	SKN-1 inh 38
O=C(NC(=S)NNC(=O)c1ccco1)c1ccc(Br)cc1	CHRM1 agonist 25
CCOC(=O)C1CCCN(C(=O)CCCn2nnnc2CN2CCOCC2)C1 (stereo not drawn)	CHRM1 agonist 48.7
C[C@H](CO)N1C[C@H](C)[C@H](CN(C)C(=O)NC2CCCCC2)Oc2ncc(Br)cc2C1=O	Myeloid diff 2 active (no result: ATG4B inh)
CCCCC(=O)N1CCCC(C(=O)OCC)C1 (stereo not drawn)	Myeloid diff 2 active, CHRM1 agonist 26.0
O=C1C(=O)c2ccccc2C(O)=C1c1ccccc1F	none
Cn1nc(-c2ccc(Cl)cc2)c2cc(C(=O)NC3CC3)sc21	none
Cc1cc(NC(=O)COC(=O)C2CCC(=O)N2)c([N+](=O)[O-])cc1C (stereo not drawn)	none
CCC1C(=O)NCCN1Cc1nc(-c2ccc(C)s2)oc1C (stereo not drawn)	none
N#CCOC(=O)C1CCN(S(=O)(=O)c2ccc3c(c2)OCCO3)CC1	none
COc1cccc(NC(=O)CN(C)C(=O)CSCC(=O)Nc2ccc(C)cc2)c1	none
Cn1c(N)c(C(=O)COC(=O)/C=C/c2cccc(Cl)c2)c(=O)n(C)c1=O	none
CC1CCCN(CC(=O)N2c3ccccc3Sc3ccccc32)C1 (stereo not drawn)	CHRM1 antagonist 81
Nc1c(C(=O)Nc2ccc(F)cc2)sc2nc(-c3ccco3)ccc12	SKN-1 inh 44.8
O=[N+]([O-])c1ccc(NCCOc2ccccc2Cl)nc1	Myeloid diff 2 active
O=C(NC(=O)c1ccccc1O)c1ccc2c(c1)CCO2	none
N#Cc1ccc(Cl)cc1NC(=O)COC(=O)c1cccc(S(=O)(=O)N2CCOCC2)c1	none
COc1ccc(-c2cc(C(=O)N3CCN(c4ccccc4F)CC3)c3ccccc3n2)c(OC)c1	CHRM1 antagonist 29
Cc1cccc(NC(=O)Cn2c(=O)n(Cc3ccco3)c(=N)c3c4c(sc32)COC(C)(C)C4)c1	none
COc1cc2ncnc(NCc3cccc(Cl)c3)c2cc1OC	Myeloid diff 2 active
CCC(c1nnnn1-c1ccc2c(c1)OCCO2)N1CCN(C/C=C/c2ccccc2)CC1 (stereo not drawn)	none (no result: ATG4B inh)
O=C(NCc1ccco1)c1sc2cc(Cl)ccc2c1Cl	SKN-1 inh 38
O=c1ccc(S(=O)(=O)N2CCCC2)cn1Cc1ccc(Cl)cc1Cl	none
CCC1CCCCN1CCNS(=O)(=O)c1ccc2c(c1)oc(=O)n2C (stereo not drawn)	CHRM1 antagonist 50
O=Cc1ccccc1Oc1ccccc1	none (no result: Myeloid diff 2)
CC(C)(C)c1ccc(C2=CSC3=NCCN23)cc1	SKN-1 inh 47.6
COc1cccc(NS(=O)(=O)c2csc(C(N)=O)c2)c1	none
C(=N\Nc1nc2ccccc2[nH]1)/c1ccc2ncccc2c1	Myeloid diff 2 active
Fc1ccc(-c2cnc(-c3cccs3)o2)cc1	SKN-1 inh 92
C[C@H](CO)N1C[C@H](C)[C@@H](CN(C)S(=O)(=O)c2cccs2)Oc2ccc(NC(=O)NC3CCCCC3)cc2C1=O	CHRM1 antagonist 44
Cn1nc(-c2ccc(Cl)cc2)c2cc(C(=O)N3CCN(C(=O)c4ccco4)CC3)sc21	Myeloid diff 2 active
COc1ccc(C(CNC(=O)CNC(=O)c2ccc(F)cc2)N2CCCC2)cc1 (stereo not drawn)	none
O=C(COc1ccc(Cl)cc1)Nc1ccc(C(=O)NCc2cccnc2)cc1	Myeloid diff 2 inconclusive
CCOc1ccccc1NC(=O)Cn1c(=O)c2ccccc2n(CC)c1=O	none
O=C(OCC(O)COc1ccccc1)c1ccc([N+](=O)[O-])cc1 (stereo not drawn)	none
CC1(C)N=C(N)N=C(N)N1c1ccc(F)cc1F	Myeloid diff 2 active
COc1cccc(OC)c1OCCCCN1CCCC1	none
O=C1NC(=O)C(c2ccccc2)(c2ccccc2)N1S(=O)(=O)c1ccccc1	none (no result: ATG4B inh)
O=C(OCc1cn([C@H]2CN(Cc3cccs3)[C@@H](c3ccccc3)C[C@@H]2O)nn1)c1ccccc1	none (no result: ATG4B inh)
Cc1nc2sccn2c(=O)c1S(=O)(=O)NCC1CCN(Cc2ccc(Cl)cc2)CC1	none (no result: ATG4B inh)
COc1cccc(OC)c1OCCCCN1CCC(Cc2ccccc2)CC1	CHRM1 antagonist 47
COC(=O)c1ccc(/C=N/OCC(=O)NC2CCCC(C)C2C)cc1 (stereo not drawn)	CHRM1 antagonist 30.6
O=C(NCC1CCN(Cc2ccccc2F)CC1)C1CCCN(c2ncnc3c2nc2n3CCCCC2)C1 (stereo not drawn)	CHRM1 antagonist 91
O=C(NNC1=NCCC1)C1CC1	Myeloid diff 2 active
CCN(CC)CCSc1nnc2c3ccccc3n(Cc3ccccc3)c2n1	CHRM1 antagonist 51
O=C(Cc1ccsc1)Nc1ccc(Cl)cc1Cl	none
CN(C)S(=O)(=O)c1cccc(NC(=O)C2CCN(S(=O)(=O)c3cccs3)CC2)c1	none
O=C(NCC(=O)N1CCN(c2ccccc2O)CC1)c1cccs1	none
N#CCCCC1(CCCC#N)OCCO1	none
COc1ccc2cc(N3CCCC3=O)ccc2c1	SKN-1 inh 41
